# Test results from ChEMBL document CHEMBL3433997, “St. Jude Leishmania screening dataset” (2016).
# Assays:
# Type in all cases: functional
# [1] = target: Solute carrier family 2, facilitated glucose transporter member 1 (Homo sapiens) (UniProt P11166); experiment: ST_JUDE_LEISH: Cytotoxicity at 2uM final concentration against transgenic Leishmania Mexicana promastigotes LmGLUT1 that are glucose transport deficient and complemented with the human glucose transporter GLUT1. Activity is measured by DNA content using SYBR green in vitro
# Chain of Solute carrier family 2, facilitated glucose transporter member 1 (Homo sapiens) (P11166 whole entry): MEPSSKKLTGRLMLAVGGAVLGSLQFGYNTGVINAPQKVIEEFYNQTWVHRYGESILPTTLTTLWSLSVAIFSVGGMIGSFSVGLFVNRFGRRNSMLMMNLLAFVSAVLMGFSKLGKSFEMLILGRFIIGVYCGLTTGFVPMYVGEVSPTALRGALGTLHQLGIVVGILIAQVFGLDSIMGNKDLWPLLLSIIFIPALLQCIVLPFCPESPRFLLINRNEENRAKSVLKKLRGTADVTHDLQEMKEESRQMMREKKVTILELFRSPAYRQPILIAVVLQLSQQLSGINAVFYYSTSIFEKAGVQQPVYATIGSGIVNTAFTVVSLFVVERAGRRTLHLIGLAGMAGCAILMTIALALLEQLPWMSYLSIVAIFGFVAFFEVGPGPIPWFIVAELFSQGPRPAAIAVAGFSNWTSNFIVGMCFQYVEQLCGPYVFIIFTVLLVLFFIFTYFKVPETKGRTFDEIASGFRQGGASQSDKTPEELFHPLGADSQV
# [2] = target: Hexose transporter 1 (Plasmodium falciparum) (UniProt O97467); experiment: ST_JUDE_LEISH: Cytotoxicity at 2uM final concentration against transgenic Leishmania Mexicana promastigotes LmPfHT that are glucose transport deficient and complemented with the Plasmodium falciparum hexose transporter. Activity is measured by DNA content using SYBR green in vitro
# [3] = target: Glucose transporter (Leishmania mexicana) (UniProt O61059); experiment: ST_JUDE_LEISH: Cytotoxicity at 2uM final concentration against transgenic Leishmania Mexicana promastigotes LmGT2 that are glucose transport deficient and complemented with the L. Mexicana glucose transporter 2. Activity is measured by DNA content using SYBR green in vitro
Structure (SMILES),inhibition [1],inhibition [2],inhibition [3]
C[C@@H](CNc1ccnc(Nc2ccc3[nH]c(=O)[nH]c3c2)n1)c1ccccc1,-3.02%,-0.02%,-0.41%
Cc1nc(NC(=N)N)nc2ccc(C(C)(C)C)cc12,0.73%,0.81%,1.22%
CC(=O)Nc1ccc(CN2CCC(NC(=O)c3ccc(-c4cccc(OC(C)C)c4)s3)CC2)cc1,6.04%,2.62%,7.43%
Cc1cc(N(C)C)nc(Nc2ccc(NS(=O)(=O)c3ccccc3)cc2)n1,7.64%,10.6%,5.82%
CC(c1cccc(S(=O)(=O)NCc2cccc(C(F)(F)F)c2)c1)N1CCC(N2CCCCC2)CC1 (centres undefined),6.15%,7.23%,7.91%
O=C(Nc1ccc(C(F)(F)F)cc1)NC1CCN(c2ccnc3ccccc23)CC1,4.74%,3.35%,-3.98%
Nc1c2c(nc3ccc(C(=O)Nc4cc(I)c(O)c(I)c4)cc13)CCCC2,1.22%,1.9%,1.74%
NCc1ccc(Nc2nccc(Nc3ccc(-c4ccccc4)cc3)n2)cc1,2.28%,4.91%,0.24%
CCC(C)c1ccc(-n2c(Nc3ccccc3)nc3cc(S(N)(=O)=O)ccc32)cc1 (centres undefined),12.3%,6.89%,5.77%
COc1ccc(Br)cc1C1C2C(=O)N(c3ccc(Br)cc3)C(=O)C2C2(C(=O)O)CC(OCc3ccccc3)CN12 (centres undefined),12.4%,12%,10.2%
COc1ccc(O)c(-c2sc(N=C(N)N)nc2-c2ccccc2)c1,1.77%,2.67%,3.42%
N#Cc1cc(C(=O)c2cc(Cl)ccc2O)cn(-c2cccc(C(F)(F)F)c2)c1=O,8.27%,7.71%,5.33%
Cc1cc(N/N=C/c2ccccc2[N+](=O)[O-])c2ccc(F)cc2n1,2.1%,4.11%,1.62%
N=C(NCC1CC1c1ccccc1)c1cccc(C(=N)NCC2CC2c2ccccc2)n1 (centres undefined),5.1%,5.88%,6.3%
Fc1ccc2[nH]cc(CCNCc3ccc(-c4cccc(-c5nc6ccccc6[nH]5)c4)cc3)c2c1,4.9%,4.54%,3.56%
CC(C)(CNCc1ccc(OC(F)(F)F)cc1)c1nc(-c2ccc(Cl)c(O)c2)c(-c2ccncc2)[nH]1,-0.48%,0.11%,6.94%
COC(=O)CC[C@H](NC(=O)[C@H](C)NC(=O)OC(C)(C)C)C(=O)OC,4.67%,0.48%,0.89%
COc1ccc(NC(=O)/C=C/c2ccccc2Cl)cc1OCCN1CCC(NC2CC2)CC1,8.25%,5.69%,4.32%
CCC(C)CN1C(=O)C(c2ccccc2)(c2ccccc2)N=C1N (centres undefined),2.09%,2.72%,2.04%
Cc1ccc(NCC(=O)Nc2ccc(F)c(Cl)c2)cc1S(=O)(=O)N1CCOCC1,2.54%,1.86%,0.32%
c1cc(-c2ccc(CN3CCCC3)cc2)cc(-c2nc3ccccc3[nH]2)c1,0.44%,1.4%,0.98%
CCc1ccc(C2CCN(CCCCNC(=O)c3ccc(NC(=O)c4ccc(Cl)cc4)cc3)CC2)cc1,-0.05%,0.38%,0.05%
Cc1nc(-c2cccc(Nc3nccc(NCC(O)c4cccc(C(F)(F)F)c4)n3)c2)cs1 (centres undefined),1.56%,0.83%,-0.26%

Structure (SMILES),inhibition [1],inhibition [2],inhibition [3]
CCCCCCN1CCC(NCc2ccc(OCCN3CCCC3)cc2)CC1,-1.34%,-0.02%,-0.15%
CC(C)(C)c1ccc(CN2CCC(CNC(=O)c3cc(-c4cccc(Cl)c4)cs3)C2)cc1 (centres undefined),16.7%,3.66%,1.5%
O=C(Nc1cccc(-c2ccc(-c3nc4cc(C(F)(F)F)ccc4[nH]3)cc2)c1)c1cccnc1,3.27%,1.71%,-0.02%
CCN1CCC(N(Cc2ccc(-c3ccc(C(F)(F)F)cc3)cc2)C(=O)Cn2c(CCc3cccc(F)c3F)cc(=O)c3cn(C)nc32)CC1,-2.3%,1.08%,0.21%
Cn1c(N)cc(-c2ccc(Br)cc2)c2c(=O)nc(N)nc1-2,6.75%,4.96%,5.76%
CN1CCC(C(=O)Nc2cccc(-c3ccc(-c4nc5cc(F)ccc5[nH]4)cc3)c2)CC1,8.64%,10.3%,9.64%
CN(C)CCC1CCCc2ccc(NC(=O)Nc3ccc(-c4ccncc4)c4ccccc34)cc21 (centres undefined),4.29%,1.03%,-0.88%
COc1cc2nc(NCC3CCN(c4nc(N)c5cc(OC)c(OC)cc5n4)CC3)nc(N)c2cc1OC,3.62%,2.73%,3.28%
COc1ccc2nccc([C@@H](O)CN3CCC(NCCOc4cc(C(F)(F)F)ccc4F)CC3)c2c1,21.5%,33.3%,14.4%
CCCCCCCCc1c(C)nc(C)c(I)c1O,-1.12%,0.28%,-2.61%
Cc1nc2nc(N)nc(N)c2c(C)c1Cc1c(Cl)cccc1Cl,8.8%,10.7%,7.3%
O=S(=O)(c1ccccc1OC(F)(F)F)C1CC2CCC(C1)N2S(=O)(=O)c1cccc(C(F)(F)F)c1 (centres undefined),0.7%,-0.63%,0.73%
COc1ccc2nccc([C@@H](O)CN3CCC(NC(=O)c4cc5cccnc5[nH]4)CC3)c2c1,5.47%,3.5%,-0.32%
CCOc1c(CNCCCCCCNCc2ccc3ccccc3c2OCC)ccc2ccccc12,3.4%,4.82%,1.99%
COc1ccc(-c2nc(NC(=O)Cc3ccc4c(c3)OCCO4)sc2C)cc1,3.71%,4.52%,5.29%
CC1(C)NC(N)=NC(=N)N1OCc1nc(N)nc(Nc2ccccc2)n1,5.43%,5.4%,5.9%
CN(C)C(=O)CC(=O)NCc1cccc(Cl)c1,6.99%,6.27%,7.23%
NC1=NC2(CCCCC2)N(OCCCCCCc2ccccc2)C(N)=N1,2.09%,1.39%,0.69%
CN(CCN)Cc1cccc(-c2cccc(-c3nc4cc(F)ccc4[nH]3)c2)c1,1.11%,1.79%,-1.76%
COc1cccc(CN2CCCC(COC(c3ccc(F)cc3)c3ccc(F)cc3)C2)c1O (centres undefined),0.95%,1.89%,-0.91%
CS(=O)(=O)Nc1ccc(-c2cnc3[nH]cc(-c4ccc(C(=O)O)cc4)c3c2)cc1,8.98%,9.93%,8.74%
Nc1c2c(nc3ccc(NC(=O)CCCCCc4ccccc4)cc13)CCCC2,7.95%,9.26%,10%
CC(=O)Oc1c(C2CCN(CCCCNC(=O)c3ccc(NC(=O)c4ccc(Cl)cc4)cc3)CC2)ccc2c1CCCC2,4.86%,6.32%,3.9%

Structure (SMILES),inhibition [1],inhibition [2],inhibition [3]
CCN(CC)CCN(Cc1ccc(-c2ccc(C(F)(F)F)cc2)cc1)C(=O)Cn1c(CCc2cccc(F)c2F)nc(=O)c2ccccc21,1.51%,0.95%,1.67%
CCOC(=O)c1ccc(NC(=O)Nc2ccc(-c3ccc(-c4nc5ccccc5[nH]4)cc3)cc2)cc1,3.64%,3.36%,3.8%
CN1CCN(CC(=O)Nc2cccc(-c3ccc(-c4nc5cc(C(F)(F)F)ccc5[nH]4)s3)c2)CC1,1.78%,2.7%,4.37%
CCOc1cc2ncnc(Nc3ccc(OCc4c(Cl)cccc4Cl)c(OC)c3)c2cc1OCC,4.01%,4.16%,3.54%
CC(C)(C)c1ccc(NC(=O)Nc2ccc(Cn3ncc(N4CCCNCC4)c(Cl)c3=O)cc2)cc1,6.36%,6.82%,3.41%
CC(=O)c1ccc(NC(=O)C2c3ccccc3C(=O)N(CC(C)C)C2c2cccs2)cc1 (centres undefined),-0.43%,0.9%,0.34%
CNCc1cccc(-c2ccc3ccnc(N)c3c2)c1,7.92%,10.7%,7.76%
COCc1ccc(CN2CCC(C(=O)Nc3ccc(-c4nc5ccccc5[nH]4)cc3)CC2)o1,7.66%,5.18%,5.81%
C(=C(c1cccs1)c1cccs1)c1ccc(CNC2CCN(Cc3ccccc3)CC2)cc1,4.45%,6.16%,5.77%
Cc1ccc2[nH]c(NC#N)nc2c1,0.53%,0.67%,0.78%
COC(=O)CCCOc1cc(Cc2cnc(N)nc2N)cc(OC)c1OC,7.51%,6.32%,9.19%
CC(C)CNC(=O)c1ccnc(-c2ccc(CNC3Cc4ccccc4C3)cc2)c1,-0.85%,-0.27%,-1.63%
O=C(NCCc1ccccc1)N(Cc1ccccc1-c1cccc(CNCc2ccc3c(c2)OCO3)c1)C1CCN(Cc2ccccc2)CC1,3.72%,4.3%,3.13%
Nc1nc(N)c2c3c(cnc2n1)CCCC3,9.74%,9.11%,10.8%
Cc1cc2cc(-c3ccc(CN)cc3)ccc2nc1N,-1.44%,1.71%,-3.5%
CCc1cn(C)c2c(N3CCCC3=O)cc(C(=O)N[C@@H](Cc3ccccc3)[C@H](O)CNCc3cccc(OC)c3)cc12,2.48%,2.2%,2.88%
Fc1ccc2[nH]c(-c3ccc(-c4cccc(CN5CCCCC5)c4)cc3)nc2c1,1.59%,1.72%,1.72%
OC1CCCN(Cc2cccc(-c3ccc(-c4nc5cc(C(F)(F)F)ccc5[nH]4)cc3)c2)C1 (centres undefined),2.67%,2.8%,3.54%
CC1(C)Cc2c(oc3ncn(CCn4cnc5oc6c(c5c4=N)CC(C)(C)SC6)c(=N)c23)CS1,-0.76%,0.58%,-0.4%
O=C(/C=C/c1ccc(-c2nc3cc(F)c(F)cc3[nH]2)cc1)NCc1ccc(Cl)c(Cl)c1,4.53%,4.32%,1.96%
COc1ccc2c(c1)[nH]c1c(C=Cc3ccccc3)nccc12,6.16%,5.09%,3.77%
CC(C)(C)c1ccc2[nH]c(-c3ccc(C(=O)NCc4cccc(C(F)(F)F)c4)cc3)nc2c1,-0.02%,0.63%,3.09%
